Reference: the supplement of paper PMC12669032
A number with no mark means an inactive call.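 The calls were made as follows: active = AUC reduced over 20% with Padj below 0.05 in at least 2 of 3 replicates; inactive = otherwise.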

Experiments:
[1] = tested on: Roseburia intestinalis; assay: growth AUC relative to DMSO control (median of replicates) (fraction); higher = more growth (less inhibition), active = hit call of the paper; settings: 20 µM; 24 h
Method in brief: (§1)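 Gut bacterial monocultures in mGAM were treated with 20 µM compound (1% DMSO) and grown anaerobically at 37 °C in round-bottom 96-well plates from OD600 0.05. OD600 was read hourly for 24 h, with the minimum OD set to 0. Area under the growth curve was normalised to the plate median of solvent-only wells, or to row and column medians on the industrial chemical plate. Each value is the median of three biological replicates, each grown on a separate day.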

[2] = tested on: Streptococcus salivarius; assay: as above; settings: 20 µM; 24 h
Method in brief: as §1

| Compound | growth AUC [1] | growth AUC [2] |
| --- | --- | --- |
| CC1(C)C(/C=C(\Cl)C(F)(F)F)C1C(=O)OC(C#N)c1cccc(Oc2ccccc2)c1 (stereo not given) | 0.952 | 0.981 |
| CC(Oc1ccc(Cl)cc1Cl)C(=O)O (stereo not given) | 0.978 | 0.981 |
| Nc1cc(Cl)ccc1Cl | 1.09 | 1 |
| CCCCCCCCCCCCC1=C(OC(C)=O)C(=O)c2ccccc2C1=O | 0.772 | 0.957 |
| COP(=S)(OC)SC(CC(=O)O)C(=O)O (stereo not given) | 1.02 | 1.03 |
| CNC(=O)Oc1ccc(N(C)C)c(C)c1 | 0.949 | 0.992 |
| O=C(O)COc1ccc(Cl)cc1Cl | 1.03 | 0.989 |
| ClCC(Br)CBr (stereo not given) | 1 | 0.973 |
| O=C(O)c1ccccc1C(=O)Nc1cccc2ccccc12 | 0.993 | 0.932 |
| COP(=S)(OC)Oc1ccc([N+](=O)[O-])cc1 | 0.917 | 0.968 |
| CCSCc1ccccc1OC(=O)NC | 1.01 | 1.02 |
| CCOP(=S)(OCC)Oc1ccc(S(C)=O)cc1 (stereo not given) | 1.02 | 1.03 |
| CC1(C(=O)Nc2ccc(O)c(Cl)c2Cl)CCCCC1 | 0.86 | 0.967 |
| Nc1ccc(Cl)cc1 | 0.963 | 1.01 |
| CC(COc1ccc(Oc2ccccc2)cc1)Oc1ccccn1 (stereo not given) | 0.94 | 1.01 |
| CCCCNC(=O)n1c(NC(=O)OC)nc2ccccc21 | 0.985 | 0.999 |
| C/C(=N/Nc1nc(C)cc(C)n1)c1ccccc1C | 0.715 (active) | 0.999 |
| CO/C=C(/C(=O)OC)c1ccccc1Oc1cc(Oc2ccccc2C#N)ncn1 | 0.961 | 0.991 |
| CCCN(CCOc1c(Cl)cc(Cl)cc1Cl)C(=O)n1ccnc1 | 0.8 | 0.984 |
| CCc1nn(C)c(C(=O)NCc2ccc(C(C)(C)C)cc2)c1Cl | 0.96 | 0.906 |
| O=C(NC(=O)c1c(F)cccc1F)Nc1cc(Cl)c(OC(F)(F)C(F)F)c(Cl)c1 | 0.977 | 0.962 |
| CCOC(=O)C(C)OC(=O)c1cc(Oc2ccc(C(F)(F)F)cc2Cl)ccc1[N+](=O)[O-] (stereo not given) | 0.78 (active) | 0.903 |
| CCc1cnc(C2=NC(C)(C(C)C)C(=O)N2)c(C(=O)O)c1 (stereo not given) | 1.02 | 1.02 |
| O=c1[nH]c(Cl)c(Cl)cc1Cl | 0.993 | 0.998 |
| Cc1cc(Cl)ccc1O[C@H](C)C(=O)O | 0.898 | 0.988 |

| Compound | growth AUC [1] | growth AUC [2] |
| --- | --- | --- |
| CCC(C)[C@H]1O[C@]2(C=C[C@@H]1C)C[C@@H]1C[C@@H](C/C=C(\C)[C@@H](O[C@H]3C[C@H](OC)[C@@H](O[C@H]4C[C@H](OC)[C@@H](O)[C@H](C)O4)[C@H](C)O3)[C@@H](C)/C=C/C=C3\CO[C@@H]4[C@H](O)C(C)=C[C@@H](C(=O)O1)[C@]34O)O2.CO[C@H]1C[C@H](O[C@H]2[C@H](C)O[C@@H](O[C@@H]3/C(C)=C/C[C@@H]4C[C@@H](C[C@]5(C=C[C@H](C)[C@@H](C(C)C)O5)O4)OC(=O)[C@@H]4C=C(C)[C@@H](O)[C@H]5OC/C(=C\C=C\[C@@H]3C)[C@]54O)C[C@@H]2OC)O[C@@H](C)[C@@H]1O (stereo not given in full) | 0.571 (active) | 0.961 |
| CCCCCCCC(=O)Oc1c(I)cc(C#N)cc1I | 0.957 | 0.805 |
| Nc1nc(N)[nH]c(=O)n1 | 0.981 | 1 |
| CC1=C(C(=O)Nc2ccccc2)S(=O)(=O)CCO1 | 0.989 | 0.979 |
| O=[N+]([O-])c1c(Cl)c(Cl)c(Cl)c(Cl)c1Cl | 0.993 | 1 |
| COC(=O)[C@@H](C)N(C(=O)Cc1ccccc1)c1c(C)cccc1C | 1.01 | 0.958 |
| Cl.NC1=NCCN1Cc1ccc(Cl)nc1 | 0.963 | 1.01 |
| CCOC(=O)/C=C(C)/C=C/C[C@@H](C)CCCC(C)C | 1.09 | 0.972 |
| COC(=O)/C(C)=C/OP(=S)(OC)OC | 0.981 | 1.01 |
| COc1ccc(/C(=C/C(=O)N2CCOCC2)c2ccc(Cl)cc2)cc1OC | 1.06 | 0.987 |
| Clc1cccc(Cl)c1Cl | 0.972 | 1.06 |
| CS/C(C)=N/OC(=O)N(C)SN(C)C(=O)O/N=C(\C)SC | 1.01 | 0.955 |
| OC(Cc1ccccc1Cl)(Cn1[nH]cnc1=S)C1(Cl)CC1 (stereo not given) | 0.978 | 0.959 |
| C[C@@H]1C[C@@H]([C@H](O)CC2CC(=O)NC(=O)C2)C(=O)[C@@H](C)C1 | 0.987 | 1.03 |
| COc1cc(OC)nc(NC(=O)NS(=O)(=O)c2ncccc2C(=O)N(C)C)n1 | 1.01 | 0.975 |
| COC(=O)COc1cc(Cl)c(Cl)cc1Cl | 0.996 | 1.01 |
| COP(=S)(OC)Oc1cc(Cl)c(Cl)cc1Cl | 0.966 | 0.994 |
| CCCN(CCC)C(=O)SCc1ccccc1 | 0.984 | 1 |
| CCOC(=O)COc1cc(-c2nn(C)c(OC(F)F)c2Cl)c(F)cc1Cl | 0.973 | 0.993 |
| COP(=O)(OC)Oc1ccc(S(C)=O)c(C)c1 (stereo not given) | 1.01 | 1.01 |
| NCP(=O)(O)O | 1.04 | 1.02 |
| Nc1cnn(-c2ccccc2)c(=O)c1Cl | 1.1 | 1.1 |
| CC(=O)O.CC(=O)O.CC(=O)O.NC(N)=NCCCCCCCCNCCCCCCCCN=C(N)N | 0.029 (active) | 0.454 (active) |
| CCN(CC)c1nc(C)cc(OP(=S)(OC)OC)n1 | 0.978 | 0.975 |
| c1cc2c3c(cccc3c1)CC2 | 0.998 | 1.01 |

| Compound | growth AUC [1] | growth AUC [2] |
| --- | --- | --- |
| C[N+]1(C)CCCCC1.[Cl-] | 0.975 | 0.99 |
| Cc1cc(Cl)ccc1OC(C)C(=O)O (stereo not given) | 1.03 | 1.01 |
| CN(C)C(CSC(N)=O)CSC(N)=O.Cl | 1.07 | 1 |
| Cc1cc(C2CC2)nc(Nc2ccccc2)n1 | 0.947 | 1.03 |
| COC(=O)NCc1cc(/C(C)=N/OCc2cccc(C)n2)ccc1Cl | 0.957 | 1.01 |
| CCCC(Cn1cncn1)c1ccc(Cl)cc1Cl (stereo not given) | 1.02 | 0.915 |
| Clc1nc(Cl)nc(Nc2ccccc2Cl)n1 | 1.04 | 1.03 |
| O=C(O)COc1nc(Cl)c(Cl)cc1Cl | 1.01 | 1.01 |
| N#Cc1sc2c(=O)c3ccccc3c(=O)c=2sc1C#N | 1 | 0.908 |
| CCCSC(=O)N(CCC)CCC | 0.994 | 1.04 |
| CCCCc1c(C)nc(N(C)C)[nH]c1=O | 0.959 | 1.02 |
| O=C1C2CC=CCC2C(=O)N1SC(Cl)(Cl)Cl (stereo not given) | 1.01 | 1.05 |
| O=C(O)C(F)(F)C(F)(F)C(F)(F)C(F)(F)C(F)(F)C(F)(F)C(F)(F)C(F)(F)F | 0.975 | 0.998 |
| O=C1C=C(N(Cc2ccc(Cl)nc2)CC(F)F)CO1 | 1.02 | 0.979 |
| Fc1ccc(C2(Cn3cncn3)OC2c2ccccc2Cl)cc1 (stereo not given) | 1.03 | 0.966 |
| CCc1cc(C)cc(CC)c1-c1c(OC(=O)C(C)(C)C)n2n(c1=O)CCOCC2 | 0.981 | 1.02 |
| CC(C)(C)c1cc([N+](=O)[O-])cc([N+](=O)[O-])c1O | 0.802 | 0.848 |
| COC[C@H](C)N(C(=O)CCl)c1c(C)csc1C | 0.966 | 1.04 |
| CCCN(CCC)c1c([N+](=O)[O-])cc(C(F)(F)F)cc1[N+](=O)[O-] | 1 | 1.04 |
| CCSC(=O)N(CC)C1CCCCC1 | 1.07 | 0.948 |
| Nc1nc(N)nc(Cl)n1 | 1.05 | 1.03 |
| CNC(=O)O/N=C(\SC)C(=O)N(C)C | 0.997 | 1.02 |
| CCOC(=O)CC(SP(=O)(OC)OC)C(=O)OCC (stereo not given) | 0.997 | 1.01 |
| CS(=O)(=O)c1ccc(C(=O)C2C(=O)CCCC2=O)c(Cl)c1 | 1.04 | 0.994 |
| CCc1nn(C)c(C(=O)NCc2ccc(Oc3ccc(C)cc3)cc2)c1Cl | 0.924 | 0.986 |
